Common to all, as to assay: DAPPL (digital affinity profiling via proximity ligation, sequencing); 10 mM Tris-HCl pH 7.5, 50 mM NaCl, 1 mM DTT, 4% glycerol, room temperature, 30 min; GST-TFs on glutathione beads, 16-mer random dsDNA library, 0.1% formaldehyde crosslink after washing; high values mean tight binding
For one assay, the target named is T1, FLI1 (Homo sapiens, UniProt Q01543 1-452).
T1 sequence: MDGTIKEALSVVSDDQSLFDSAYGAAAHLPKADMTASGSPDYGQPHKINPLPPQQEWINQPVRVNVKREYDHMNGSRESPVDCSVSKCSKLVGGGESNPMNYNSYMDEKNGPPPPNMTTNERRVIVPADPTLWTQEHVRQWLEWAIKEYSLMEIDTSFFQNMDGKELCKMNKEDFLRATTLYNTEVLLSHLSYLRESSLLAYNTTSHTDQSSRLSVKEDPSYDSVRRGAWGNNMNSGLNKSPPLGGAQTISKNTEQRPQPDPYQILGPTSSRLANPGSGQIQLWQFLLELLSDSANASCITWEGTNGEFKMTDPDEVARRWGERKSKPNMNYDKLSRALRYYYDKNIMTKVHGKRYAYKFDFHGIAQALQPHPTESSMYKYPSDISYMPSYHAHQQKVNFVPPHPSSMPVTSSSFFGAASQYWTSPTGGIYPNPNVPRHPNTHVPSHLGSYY
The note with it: protein: recombinant; tags: N-terminal GST; dsDNA, one strand shown. A digest of the protocol: (§1)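 Yeast served to express human transcription factors as GST fusions, which were then captured on glutathione beads and labelled with DNA barcodes. Pooled with a tag-only sample, they were incubated with 200 nmole of a 16-mer random double-stranded DNA library for 30 min at room temperature in Tris/NaCl/DTT/glycerol buffer, washed, crosslinked with 0.1% formaldehyde, ligated by proximity, amplified by PCR and sequenced. Dividing each hexamer's read frequency for a factor by its frequency for the tag-only sample gives the binding signal.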

A further assay has as its target T2, ELK1 (Homo sapiens, UniProt P19419 1-428).
T2 sequence: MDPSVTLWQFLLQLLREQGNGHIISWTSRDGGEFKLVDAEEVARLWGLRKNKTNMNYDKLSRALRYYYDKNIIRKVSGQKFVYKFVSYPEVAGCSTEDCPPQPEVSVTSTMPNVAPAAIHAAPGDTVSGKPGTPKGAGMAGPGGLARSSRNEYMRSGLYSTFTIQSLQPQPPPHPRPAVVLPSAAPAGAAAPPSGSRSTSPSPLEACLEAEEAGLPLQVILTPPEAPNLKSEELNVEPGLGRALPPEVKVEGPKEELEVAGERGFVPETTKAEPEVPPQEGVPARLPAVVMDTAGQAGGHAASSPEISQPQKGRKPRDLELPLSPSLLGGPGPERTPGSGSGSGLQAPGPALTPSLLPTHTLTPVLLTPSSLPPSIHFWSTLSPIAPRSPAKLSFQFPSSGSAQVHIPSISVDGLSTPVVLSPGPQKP
Particulars: protein: recombinant; tags: N-terminal GST; dsDNA, one strand shown. A digest of the protocol:
as §1

Another assay deals with T3, GABPA (Homo sapiens, UniProt Q06546 1-454).
T3 sequence: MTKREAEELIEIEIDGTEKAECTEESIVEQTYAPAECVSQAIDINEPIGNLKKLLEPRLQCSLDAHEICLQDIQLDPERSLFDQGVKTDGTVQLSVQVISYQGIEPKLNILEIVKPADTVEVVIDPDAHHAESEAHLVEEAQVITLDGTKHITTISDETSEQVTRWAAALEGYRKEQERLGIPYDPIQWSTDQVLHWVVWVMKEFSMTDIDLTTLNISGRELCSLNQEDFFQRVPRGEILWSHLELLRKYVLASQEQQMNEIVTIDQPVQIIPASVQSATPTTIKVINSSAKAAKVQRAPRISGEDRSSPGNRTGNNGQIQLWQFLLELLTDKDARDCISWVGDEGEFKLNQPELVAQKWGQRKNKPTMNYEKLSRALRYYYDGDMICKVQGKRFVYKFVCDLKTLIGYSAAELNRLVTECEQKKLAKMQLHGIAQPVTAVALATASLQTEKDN
Particulars: protein: recombinant; tags: N-terminal GST; dsDNA, one strand shown. A digest of the protocol: as §1

For the next assay, the target named is T4, ERG (Homo sapiens, UniProt P11308 1-479).
T4 sequence: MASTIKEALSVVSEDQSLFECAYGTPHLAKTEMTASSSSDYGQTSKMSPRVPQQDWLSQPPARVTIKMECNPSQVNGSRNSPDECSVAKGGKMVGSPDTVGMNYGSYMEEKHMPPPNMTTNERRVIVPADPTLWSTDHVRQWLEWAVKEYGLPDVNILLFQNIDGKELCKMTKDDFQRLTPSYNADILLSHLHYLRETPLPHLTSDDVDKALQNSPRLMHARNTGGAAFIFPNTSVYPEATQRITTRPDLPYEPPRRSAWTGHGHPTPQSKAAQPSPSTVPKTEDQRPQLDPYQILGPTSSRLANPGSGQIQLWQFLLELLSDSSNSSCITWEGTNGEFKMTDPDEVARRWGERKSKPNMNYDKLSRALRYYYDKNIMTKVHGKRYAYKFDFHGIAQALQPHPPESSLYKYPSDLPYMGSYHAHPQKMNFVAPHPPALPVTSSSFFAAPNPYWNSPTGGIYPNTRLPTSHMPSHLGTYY
The note with it: protein: recombinant; tags: N-terminal GST; dsDNA, one strand shown. Put shortly:
as §1

The target of the next assay is ELF1 (Homo sapiens, UniProt P32519 1-619). Particulars: protein: recombinant; tags: N-terminal GST; dsDNA, one strand shown. A digest of the protocol:
as §1

For the next assay, the target named is T5, EHF (Homo sapiens, UniProt Q9NZC4 1-300).
T5 sequence: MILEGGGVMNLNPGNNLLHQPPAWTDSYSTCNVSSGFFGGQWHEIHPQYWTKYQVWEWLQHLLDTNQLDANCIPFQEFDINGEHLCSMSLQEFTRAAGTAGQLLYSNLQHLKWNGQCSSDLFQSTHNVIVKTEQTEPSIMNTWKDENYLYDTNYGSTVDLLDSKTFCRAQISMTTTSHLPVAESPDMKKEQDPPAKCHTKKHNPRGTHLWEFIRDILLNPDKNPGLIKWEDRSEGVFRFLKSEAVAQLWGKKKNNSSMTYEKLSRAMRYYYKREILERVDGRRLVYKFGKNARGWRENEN
Particulars: protein: recombinant; tags: N-terminal GST; dsDNA, one strand shown. Put shortly: as §1

A further assay has as its target SPI1 (Homo sapiens, UniProt P17947 1-270). Particulars: protein: recombinant; tags: N-terminal GST; dsDNA, one strand shown. Put shortly: as §1
The target of another assay is SPIB (Homo sapiens, UniProt Q01892 1-262). The note with it: protein: recombinant; tags: N-terminal GST; dsDNA, one strand shown. A digest of the protocol:
as §1

A further assay addresses T6, ELK3 (Homo sapiens, UniProt P41970 1-407).
T6 sequence: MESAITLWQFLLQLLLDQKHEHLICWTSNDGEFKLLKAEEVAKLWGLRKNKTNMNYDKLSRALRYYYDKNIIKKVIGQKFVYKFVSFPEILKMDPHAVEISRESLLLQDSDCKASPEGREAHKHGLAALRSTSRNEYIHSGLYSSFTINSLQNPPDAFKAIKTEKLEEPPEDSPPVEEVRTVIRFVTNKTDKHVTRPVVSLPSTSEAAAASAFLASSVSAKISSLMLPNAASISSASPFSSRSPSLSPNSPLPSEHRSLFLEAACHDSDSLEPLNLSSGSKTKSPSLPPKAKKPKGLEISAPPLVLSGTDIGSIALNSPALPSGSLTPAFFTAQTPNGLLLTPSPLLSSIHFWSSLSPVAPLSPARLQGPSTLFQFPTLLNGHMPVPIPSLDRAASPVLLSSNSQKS
The note with it: protein: recombinant; tags: N-terminal GST; dsDNA, one strand shown. Put shortly:
as §1

The next assay deals with T7, FEV (Homo sapiens, UniProt Q99581 1-238).
T7 sequence: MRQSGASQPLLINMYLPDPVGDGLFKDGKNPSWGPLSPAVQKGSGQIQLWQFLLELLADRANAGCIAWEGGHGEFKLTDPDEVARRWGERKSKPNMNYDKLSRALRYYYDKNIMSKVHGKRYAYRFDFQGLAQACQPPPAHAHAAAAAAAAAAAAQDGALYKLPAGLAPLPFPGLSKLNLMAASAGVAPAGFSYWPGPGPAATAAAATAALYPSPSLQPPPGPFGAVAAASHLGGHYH
The note with it: protein: recombinant; tags: N-terminal GST; dsDNA, one strand shown. Put shortly: as §1

A further assay has as its target ETV5 (Homo sapiens, UniProt P41161 1-510). The note with it: protein: recombinant; tags: N-terminal GST; dsDNA, one strand shown. A digest of the protocol:
as §1

The target in another assay is HSF1 (Homo sapiens, UniProt Q00613 1-529). The note with it: protein: recombinant; tags: N-terminal GST; chain copies: 3; dsDNA, one strand shown. A digest of the protocol: as §1
In another assay the target is T8, SPIC (Homo sapiens, UniProt Q8N5J4 1-248).
T8 sequence: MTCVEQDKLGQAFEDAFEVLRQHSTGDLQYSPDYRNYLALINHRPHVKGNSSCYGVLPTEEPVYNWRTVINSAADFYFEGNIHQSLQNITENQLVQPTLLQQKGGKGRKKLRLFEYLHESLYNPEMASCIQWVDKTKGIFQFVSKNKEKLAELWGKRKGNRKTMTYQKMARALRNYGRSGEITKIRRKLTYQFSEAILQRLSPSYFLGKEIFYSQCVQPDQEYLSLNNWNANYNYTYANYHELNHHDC
Particulars: protein: recombinant; tags: N-terminal GST; dsDNA, one strand shown. Put shortly: as §1

A further assay concerns the target ELF4 (Homo sapiens, UniProt Q99607 1-663). Particulars: protein: recombinant; tags: N-terminal GST; dsDNA, one strand shown. Put shortly: as §1
The target in a further assay is T9, ELK4 (Homo sapiens, UniProt P28324-2 1-405).
T9 sequence: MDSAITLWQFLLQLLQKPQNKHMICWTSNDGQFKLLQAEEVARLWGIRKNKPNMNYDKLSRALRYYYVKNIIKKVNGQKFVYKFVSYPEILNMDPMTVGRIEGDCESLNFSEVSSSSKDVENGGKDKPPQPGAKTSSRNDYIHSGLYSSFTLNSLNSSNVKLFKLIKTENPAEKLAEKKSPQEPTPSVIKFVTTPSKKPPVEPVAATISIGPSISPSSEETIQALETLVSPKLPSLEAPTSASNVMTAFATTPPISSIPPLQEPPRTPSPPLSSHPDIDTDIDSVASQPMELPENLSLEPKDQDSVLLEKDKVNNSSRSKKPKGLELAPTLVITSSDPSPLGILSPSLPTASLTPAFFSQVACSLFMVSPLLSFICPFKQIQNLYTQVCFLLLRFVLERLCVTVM
The note with it: protein: recombinant; tags: N-terminal GST; dsDNA, one strand shown. Put shortly:
as §1

A further assay concerns the target T10, ELF3 (Homo sapiens, UniProt P78545 1-371).
T10 sequence: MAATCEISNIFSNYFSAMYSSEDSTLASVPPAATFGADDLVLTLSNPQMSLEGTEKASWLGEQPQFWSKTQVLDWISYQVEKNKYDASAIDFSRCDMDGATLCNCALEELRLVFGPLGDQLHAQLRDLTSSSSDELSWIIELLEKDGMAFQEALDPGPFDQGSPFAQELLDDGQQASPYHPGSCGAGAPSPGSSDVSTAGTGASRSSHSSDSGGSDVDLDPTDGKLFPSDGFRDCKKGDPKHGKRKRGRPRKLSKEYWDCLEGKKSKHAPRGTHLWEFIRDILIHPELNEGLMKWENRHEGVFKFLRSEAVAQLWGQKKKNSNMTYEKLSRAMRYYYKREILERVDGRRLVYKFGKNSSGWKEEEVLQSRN
The note with it: protein: recombinant; tags: N-terminal GST; dsDNA, one strand shown. Put shortly:
as §1

The target of the next assay is CRX (Homo sapiens, UniProt O43186 1-299). Particulars: protein: recombinant; tags: N-terminal GST; dsDNA, one strand shown. Put shortly: as §1
Another assay has as its target ETV1 (Homo sapiens, UniProt P50549 1-477). The note with it: protein: recombinant; tags: N-terminal GST; dsDNA, one strand shown. A digest of the protocol:
as §1

Sequence of ETV5 (P41161 whole entry): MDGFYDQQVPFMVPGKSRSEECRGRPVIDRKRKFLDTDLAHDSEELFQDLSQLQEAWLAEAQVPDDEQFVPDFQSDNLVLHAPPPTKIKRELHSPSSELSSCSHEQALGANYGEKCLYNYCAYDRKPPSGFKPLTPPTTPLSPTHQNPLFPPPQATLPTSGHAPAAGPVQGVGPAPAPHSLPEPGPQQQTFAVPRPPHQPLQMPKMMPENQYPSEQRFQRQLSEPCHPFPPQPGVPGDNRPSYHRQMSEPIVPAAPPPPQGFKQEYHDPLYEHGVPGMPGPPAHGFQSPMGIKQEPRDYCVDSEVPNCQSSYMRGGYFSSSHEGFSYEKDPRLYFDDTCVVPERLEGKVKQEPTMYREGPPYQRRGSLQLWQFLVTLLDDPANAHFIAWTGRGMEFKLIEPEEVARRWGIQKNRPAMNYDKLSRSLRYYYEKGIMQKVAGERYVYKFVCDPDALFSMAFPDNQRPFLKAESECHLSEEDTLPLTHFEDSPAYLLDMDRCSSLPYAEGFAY
Sequence of ETV1 (P50549 whole entry): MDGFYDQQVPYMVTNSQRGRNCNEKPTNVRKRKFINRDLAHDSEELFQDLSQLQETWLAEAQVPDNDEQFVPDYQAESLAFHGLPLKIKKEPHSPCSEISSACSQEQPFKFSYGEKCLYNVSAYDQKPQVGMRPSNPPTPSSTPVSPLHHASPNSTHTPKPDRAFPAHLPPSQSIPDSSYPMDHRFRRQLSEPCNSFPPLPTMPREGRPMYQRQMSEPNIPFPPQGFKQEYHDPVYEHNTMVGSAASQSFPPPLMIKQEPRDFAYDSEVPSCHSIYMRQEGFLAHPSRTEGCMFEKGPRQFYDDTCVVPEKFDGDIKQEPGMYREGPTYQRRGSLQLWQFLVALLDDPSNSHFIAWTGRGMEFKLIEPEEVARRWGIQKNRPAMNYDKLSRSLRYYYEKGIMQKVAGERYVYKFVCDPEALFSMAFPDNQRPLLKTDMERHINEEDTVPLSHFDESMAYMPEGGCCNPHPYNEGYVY
Sequence of HSF1 (Q00613 whole entry): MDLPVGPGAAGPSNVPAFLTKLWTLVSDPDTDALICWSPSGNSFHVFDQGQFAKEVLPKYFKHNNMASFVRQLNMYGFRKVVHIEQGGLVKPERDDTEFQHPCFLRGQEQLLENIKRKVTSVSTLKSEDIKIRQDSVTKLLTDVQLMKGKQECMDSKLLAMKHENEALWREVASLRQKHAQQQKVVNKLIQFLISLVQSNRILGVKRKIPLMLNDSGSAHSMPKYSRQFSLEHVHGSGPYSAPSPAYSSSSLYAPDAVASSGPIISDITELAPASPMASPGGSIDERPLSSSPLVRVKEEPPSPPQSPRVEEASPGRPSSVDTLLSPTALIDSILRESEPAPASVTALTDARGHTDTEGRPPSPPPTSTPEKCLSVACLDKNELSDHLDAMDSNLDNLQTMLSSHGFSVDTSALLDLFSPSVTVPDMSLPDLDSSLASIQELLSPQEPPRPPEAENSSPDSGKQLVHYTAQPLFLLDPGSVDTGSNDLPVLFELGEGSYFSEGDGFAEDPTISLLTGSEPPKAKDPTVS
Sequence of ELF4 (Q99607 whole entry): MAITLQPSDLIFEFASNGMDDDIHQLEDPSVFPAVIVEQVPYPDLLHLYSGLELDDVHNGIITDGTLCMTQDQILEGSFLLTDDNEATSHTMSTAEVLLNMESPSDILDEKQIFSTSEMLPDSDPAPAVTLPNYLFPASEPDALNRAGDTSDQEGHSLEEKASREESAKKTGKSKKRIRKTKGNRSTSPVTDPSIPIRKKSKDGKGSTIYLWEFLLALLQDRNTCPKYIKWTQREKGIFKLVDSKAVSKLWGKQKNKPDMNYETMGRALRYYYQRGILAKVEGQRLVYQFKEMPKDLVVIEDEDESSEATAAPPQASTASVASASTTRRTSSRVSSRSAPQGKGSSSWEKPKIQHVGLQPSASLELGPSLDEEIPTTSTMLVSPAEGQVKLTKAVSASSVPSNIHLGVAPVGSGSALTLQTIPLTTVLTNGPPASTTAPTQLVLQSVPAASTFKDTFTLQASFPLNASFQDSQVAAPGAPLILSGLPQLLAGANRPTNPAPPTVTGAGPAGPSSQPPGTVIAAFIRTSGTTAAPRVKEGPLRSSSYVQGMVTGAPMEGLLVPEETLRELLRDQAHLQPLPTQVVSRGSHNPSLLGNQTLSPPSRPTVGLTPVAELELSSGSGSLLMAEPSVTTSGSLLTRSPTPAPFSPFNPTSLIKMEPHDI
Sequence of SPIB (Q01892 whole entry): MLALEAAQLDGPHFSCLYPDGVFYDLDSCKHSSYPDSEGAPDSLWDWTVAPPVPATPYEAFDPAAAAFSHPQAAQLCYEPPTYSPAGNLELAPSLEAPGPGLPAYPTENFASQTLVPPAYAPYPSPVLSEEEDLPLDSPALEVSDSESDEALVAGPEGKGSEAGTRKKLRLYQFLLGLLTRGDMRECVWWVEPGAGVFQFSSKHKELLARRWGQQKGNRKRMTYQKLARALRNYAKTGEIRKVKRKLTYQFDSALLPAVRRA
Sequence of CRX (O43186 whole entry): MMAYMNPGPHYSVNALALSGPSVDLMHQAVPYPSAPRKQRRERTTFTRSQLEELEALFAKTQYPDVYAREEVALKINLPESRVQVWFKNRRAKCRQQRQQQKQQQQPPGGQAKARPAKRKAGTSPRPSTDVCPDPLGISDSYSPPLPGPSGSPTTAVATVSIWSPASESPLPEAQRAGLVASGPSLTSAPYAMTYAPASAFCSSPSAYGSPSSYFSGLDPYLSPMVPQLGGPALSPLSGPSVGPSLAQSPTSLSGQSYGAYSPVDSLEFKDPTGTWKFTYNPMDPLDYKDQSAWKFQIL
Sequence of ELF1 (P32519 whole entry): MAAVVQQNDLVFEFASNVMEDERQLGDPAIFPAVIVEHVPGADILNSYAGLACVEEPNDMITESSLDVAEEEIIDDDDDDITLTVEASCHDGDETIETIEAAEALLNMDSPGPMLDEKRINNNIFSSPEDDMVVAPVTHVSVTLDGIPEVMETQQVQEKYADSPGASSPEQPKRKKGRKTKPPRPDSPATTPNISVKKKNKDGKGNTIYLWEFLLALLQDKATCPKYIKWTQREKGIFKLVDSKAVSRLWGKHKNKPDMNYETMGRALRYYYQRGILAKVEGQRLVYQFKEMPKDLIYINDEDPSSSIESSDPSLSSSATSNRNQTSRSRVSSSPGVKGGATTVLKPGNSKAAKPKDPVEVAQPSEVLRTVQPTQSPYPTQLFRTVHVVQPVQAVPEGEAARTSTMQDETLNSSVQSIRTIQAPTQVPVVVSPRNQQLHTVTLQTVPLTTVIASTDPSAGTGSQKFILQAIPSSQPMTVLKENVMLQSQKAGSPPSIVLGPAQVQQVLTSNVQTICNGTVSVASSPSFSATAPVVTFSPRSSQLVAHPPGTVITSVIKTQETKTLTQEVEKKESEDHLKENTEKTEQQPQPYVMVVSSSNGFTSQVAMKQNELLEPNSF

As for GGTACT, the binding signal with FLI1 is 1.25 fold enrichment (6-mer frequency, TF over GST control); in the assay with ELK1 it was 1.21 fold enrichment (6-mer frequency, TF over GST control); with GABPA it was 1.31 fold enrichment (6-mer frequency, TF over GST control); in the assay with ERG it was 1.24 fold enrichment (6-mer frequency, TF over GST control); with ELF1 it was 1.32 fold enrichment (6-mer frequency, TF over GST control); with EHF, 1.25 fold enrichment (6-mer frequency, TF over GST control). Besides, the binding signal with SPI1 is 1.19 fold enrichment (6-mer frequency, TF over GST control); in the assay with SPIB it was 1.15 fold enrichment (6-mer frequency, TF over GST control); in the assay with ELK3 it was 1.35 fold enrichment (6-mer frequency, TF over GST control); in the assay with FEV, 1.28 fold enrichment (6-mer frequency, TF over GST control); with ETV5, 1.39 fold enrichment (6-mer frequency, TF over GST control); with HSF1, 1.05 fold enrichment (6-mer frequency, TF over GST control). The binding signal was 1.24 fold enrichment (6-mer frequency, TF over GST control) in the assay with SPIC; 1.24 fold enrichment (6-mer frequency, TF over GST control) with ELF4; 1.19 fold enrichment (6-mer frequency, TF over GST control) with ELK4; 1.03 fold enrichment (6-mer frequency, TF over GST control) in the assay with ELF3; 1.05 fold enrichment (6-mer frequency, TF over GST control) with CRX; 1.26 fold enrichment (6-mer frequency, TF over GST control) with ETV1.

The values are drawn from PMC7862700, “An all-to-all approach to the identification of sequence-specific readers for epigenetic DNA modifications on cytosine”.
